From PubChem BioAssay (NCATS) come the findings set out here.

Assay [1] in a line: Quantitative High-Throughput drug screen in 47 multiple myeloma cell lines against the NCATS MIPE library collection: KMM1_JCRB cell viability assay (AID 1918960). Further: nearly all actives have a fitted effect of over 30% in size. The method in brief:
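Here, 48 h treatment with MIPE 4.0 agents at 37 °C preceded an ATP luminescence read. Plating density was 500 cells per well.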

The nature of assay [2]: Quantitative High-Throughput drug screen in 47 multiple myeloma cell lines against the NCATS MIPE library collection: Karpas417_ECACC cell viability assay (AID 1918961). The conditions noted are these: Karpas417 myeloma viability, CellTiter-Glo ATP luminescence, 48 h; viability (% of DMSO): at 45.8 µM (top of the series). The method in brief:
(§1)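 Myeloma cell lines, 500 cells per well, exposed to MIPE 4.0 library compounds for 48 h at 37C, 5% CO2. Viability from ATP by CellTiter-Glo luminescence; normalised to DMSO (100%) and media-only (0%) wells.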
For orientation: In ATP-based viability assays light output follows the ATP content of the culture.

Assay [3] in a line: Quantitative High-Throughput drug screen in 47 multiple myeloma cell lines against the NCATS MIPE library collection: KHM11_PLB cell viability assay (AID 1918962). Further: nearly all actives have a fitted effect of over 35% in size. The procedure, abridged:
as §1

A short description of assay [4]: Quantitative High-Throughput drug screen in 47 multiple myeloma cell lines against the NCATS MIPE library collection: JIM3_ECACC cell viability assay (AID 1918963; further: nearly all actives have a fitted effect of over 35% in size). The procedure, abridged:
as §1

A short description of assay [5]: Quantitative High-Throughput drug screen in 47 multiple myeloma cell lines against the NCATS MIPE library collection: INA6_PLB cell viability assay (AID 1918965; further: nearly all actives have a fitted effect of over 55% in size). The procedure, abridged: as §1
A short description of assay [6]: Quantitative High-Throughput drug screen in 47 multiple myeloma cell lines against the NCATS MIPE library collection: JJN3_DSMZ cell viability assay (AID 1918966; further: nearly all actives have a fitted effect of over 50% in size). The procedure, abridged:
(§2)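 Relative luminescence from CellTiter-Glo served as the viability signal, referenced to DMSO-treated (100%) and cell-free medium (0%) controls. Treatment lasted 48 hours at 37C with 500 cells per well.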

Assay [7] in a line: Quantitative High-Throughput drug screen in 47 multiple myeloma cell lines against the NCATS MIPE library collection: H1112_PLB cell viability assay (AID 1918967; further: nearly all actives have a fitted effect of over 30% in size). The procedure, abridged:
as §2

Assay [8] can be described thus: Quantitative High-Throughput drug screen in 47 multiple myeloma cell lines against the NCATS MIPE library collection: Karpas25_ECACC cell viability assay (AID 1918968; further: nearly all actives have a fitted effect of over 35% in size). The procedure, abridged: as §2
Assay [9] is described as follows: Quantitative High-Throughput drug screen in 47 multiple myeloma cell lines against the NCATS MIPE library collection: KMS27_JCRB cell viability assay (AID 1918970). Further: nearly all actives have a fitted effect of over 30% in size. The method in brief: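 Each line is seeded at 500 cells per well and treated with library compounds for 48 hours under 37 °C, 5% CO2. CellTiter-Glo is then added for 5 min at room temperature before median relative luminescence is recorded.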

Assay [10] can be described thus: Quantitative High-Throughput drug screen in 47 multiple myeloma cell lines against the NCATS MIPE library collection: KMS12BM_JCRB cell viability assay (AID 1918971). Further: nearly all actives have a fitted effect of over 35% in size. The method in brief:
(§3)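 qHTS of the MIPE 4.0 collection: 500 myeloma cells/well, 48 h drug exposure at 37C in 5% CO2, then CellTiter-Glo for 5 min at room temperature before luminescence reading.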

A short description of assay [11]: Quantitative High-Throughput drug screen in 47 multiple myeloma cell lines against the NCATS MIPE library collection: KMS12PE_JCRB cell viability assay (AID 1918972). Further: nearly all actives have a fitted effect of over 30% in size. The procedure, abridged: as §1
Assay [12] is described as follows: Quantitative High-Throughput drug screen in 47 multiple myeloma cell lines against the NCATS MIPE library collection: KMS20_JCRB cell viability assay (AID 1918973). Further: nearly all actives have a fitted effect of over 45% in size. The method in brief: as §2
Assay [13] is described as follows: Quantitative High-Throughput drug screen in 47 multiple myeloma cell lines against the NCATS MIPE library collection: KMS21BM_JCRB cell viability assay (AID 1918974). To be noted: ATP luminescence, 48 h; viability: at 45.8 µM (top of the series) unless noted. The method in brief: as §2
Assay [14] in a line: Quantitative High-Throughput drug screen in 47 multiple myeloma cell lines against the NCATS MIPE library collection: KMS26_JCRB cell viability assay (AID 1918975). Further: nearly all actives have a fitted effect of over 45% in size. The procedure, abridged:
as §3

Assay [15] in a line: Quantitative High-Throughput drug screen in 47 multiple myeloma cell lines against the NCATS MIPE library collection: NCIH929_DSMZ cell viability assay (AID 1918978). Further: nearly all actives have a fitted effect of over 35% in size. The method in brief: (§4)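 500 cells/well per myeloma line exposed to pinned MIPE 4.0 compounds for 48 h at 37 °C, 5% CO2. Viability read as ATP by CellTiter-Glo luminescence, normalised to DMSO-only (100%) and media-only (0%) wells.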

Assay [16] in a line: Quantitative High-Throughput drug screen in 47 multiple myeloma cell lines against the NCATS MIPE library collection: MM1S_ATCC cell viability assay (AID 1918980). Further: nearly all actives have a fitted effect of over 45% in size. The method in brief: as §4
The nature of assay [17]: Quantitative High-Throughput drug screen in 47 multiple myeloma cell lines against the NCATS MIPE library collection: JIM1_ECACC cell viability assay (AID 1918964). The procedure, abridged:
as §2

Assay [18] can be described thus: Quantitative High-Throughput drug screen in 47 multiple myeloma cell lines against the NCATS MIPE library collection: MMM1_PLB cell viability assay (AID 1918976). Further: nearly all actives have a fitted effect of over 35% in size. The procedure, abridged:
as §4

Assay [19] in a line: Quantitative High-Throughput drug screen in 47 multiple myeloma cell lines against the NCATS MIPE library collection: OCIMY1_PLB cell viability assay (AID 1918979). Further: nearly all actives have a fitted effect of over 35% in size. The method in brief: as §4
Assay [20] is described as follows: Quantitative High-Throughput drug screen in 47 multiple myeloma cell lines against the NCATS MIPE library collection: MOLP8_DSMZ cell viability assay (AID 1918977). Further: nearly all actives have a fitted effect of over 45% in size. The method in brief: as §4

Results filed as inconclusive are left out. Activity calls are given as the source filed them. The call rests on the fitted dose curve; in most records, active means well fitted curve in the direction sought with a large enough effect; inconclusive means small, poorly fitted or top-dose-only effect, or another doubt; inactive means no such curve, though single readings can be large; an effect the other way counts as inactive or inconclusive.
Potency means the concentration at half of the fitted maximal effect.

With `Cc1cc(Nc2cc(NC(=O)c3c(Cl)cccc3Cl)ccn2)nc(N)n1`, the Potency is 0.418 µM (active) in assay [1]; 2.64 µM (active) in assay [2]; 8.33 µM (active) in [3]; 0.469 µM (active) in assay [4]; 0.935 µM (active) in assay [5]; 0.743 µM (active) in [6]. In addition, the Potency in [7] is 1.05 µM (active); in assay [8], 13.2 µM (active); in assay [9], 0.264 µM (active); in [10] it was 18.7 µM (active); in assay [11] it was 0.166 µM (active); in assay [12] it was 10.5 µM (active). Also, the Potency in assay [13] was 0.418 µM (active); in assay [14] it was 16.6 µM (active); in assay [15], 9.35 µM (active); in [16], 0.209 µM (active).
In the case of `COCCOc1ccc2c(c1)ncn2-c1ccc2cccc(N3CCC(N)CC3)c2n1`, the Potency was 0.526 µM (active) in assay [1]; 0.59 µM (active) in assay [2]; 9.35 µM (active) in assay [3]; 10.5 µM (active) in assay [4]; 5.9 µM (active) in assay [17]; 4.18 µM (active) in [6]. Besides, the Potency was 6.62 µM (active) in [7]; 0.0662 µM (active) in assay [8]; 1.66 µM (active) in assay [9]; 9.35 µM (active) in [10]; 0.0372 µM (active) in assay [11]; 0.0743 µM (active) in assay [12]. The Potency is 13.2 µM (active) in assay [14]; 23.5 µM (active) in assay [18]; 1.66 µM (active) in assay [15]; 2.64 µM (active) in assay [19]; 3.72 µM (active) in assay [16].
Take `Fc1cc(-c2cccc3ncc(-c4cnn(C5CCNCC5)c4)nc23)cc(F)c1CN1CCOCC1`: the Potency result in [1] was “inactive”. For the same compound, the Potency was 0.418 µM (active) in assay [2]; 6.62 µM (active) in assay [3]; 16.6 µM (active) in [4]; 4.18 µM (active) in [5]; 16.6 µM (active) in assay [6]; 23.5 µM (active) in assay [7]. For the same compound, the Potency in [8] is 7.43 µM (active); in assay [9] it was 8.33 µM (active); in assay [10], 18.7 µM (active); in assay [11], 6.62 µM (active); in assay [12], 5.26 µM (active); in assay [18], 23.5 µM (active). Also, the Potency in [20] is 18.7 µM (active); in [15], 8.33 µM (active); in assay [16], 20.9 µM (active).
With `COc1cc2nccc(Oc3ccc(NC(=O)C4(C(=O)Nc5ccc(F)cc5)CC4)cc3)c2cc1OC`, the Potency in [1] was 2.96 µM (active); in assay [4], 14.8 µM (active); in [6], 1.66 µM (active); in [7], 11.8 µM (active); in assay [8] it was 5.26 µM (active); in assay [9] it was 4.69 µM (active). Besides, the Potency in assay [10] is 11.8 µM (active); in assay [11], 7.43 µM (active); in assay [14], 23.5 µM (active); in assay [18], 2.35 µM (active); in assay [20], 14.8 µM (active); in assay [15] it was 16.6 µM (active). In addition, the values for the Potency in [19] and in [16] were 26.4 µM (active) and 0.59 µM (active), respectively. Besides, the Potency entry in assay [2] was “inactive”.
Turning to `Cc1ccc(C(=O)Nc2ccc(CN3CCN(C)CC3)c(C(F)(F)F)c2)cc1C#Cc1cnc2cccnn12`, the Potency was 2.09 µM (active) in assay [1]; 0.469 µM (active) in assay [2]; 0.662 µM (active) in [3]; 1.87 µM (active) in assay [4]; 0.332 µM (active) in assay [5]; 2.64 µM (active) in [6]. The Potency is 0.935 µM (active) in assay [8]; 2.64 µM (active) in assay [9]; 2.96 µM (active) in assay [10]; 0.833 µM (active) in assay [11]; 0.833 µM (active) in assay [12]; 0.662 µM (active) in [13]. Further, the Potency in assay [18] is 7.43 µM (active); in assay [20], 0.833 µM (active); in assay [15], 0.935 µM (active); in assay [19], 14.8 µM (active); in assay [16] it was 4.69 µM (active).
For the compound `CCC(=C(c1ccccc1)c1ccc(OCCN(C)C)cc1)c1ccccc1`, the Potency in assay [1] is 18.7 µM (active); in assay [2], 14.8 µM (active); in assay [4], 23.5 µM (active); in [5], 16.6 µM (active); in assay [8], 18.7 µM (active); in [9], 20.9 µM (active). Besides, the Potency is 26.4 µM (active) in assay [10]; 13.2 µM (active) in [11]; 18.7 µM (active) in assay [13]; 20.9 µM (active) in [14]; 23.5 µM (active) in [18]; 20.9 µM (active) in assay [15]. In [19], the Potency result is “inactive”.
For `CC(C)(O)c1cc2nc(-c3cnc(N)nc3)nc(N3CCOCC3)c2s1`, the Potency is 0.0332 µM (active) in assay [1]; 0.0148 µM (active) in [2]; 0.0105 µM (active) in assay [17]; 0.743 µM (active) in [5]; 0.059 µM (active) in assay [6]; 0.0296 µM (active) in assay [8]. Moreover, the Potency was 0.0833 µM (active) in assay [10]; 1.48 µM (active) in [11]; 0.148 µM (active) in assay [12]; 0.59 µM (active) in [13]; 0.132 µM (active) in assay [14]; 0.0469 µM (active) in assay [18]. Moreover, the Potency in assay [20] is 0.0296 µM (active); in [15], 0.0148 µM (active); in assay [19] it was 0.0296 µM (active); in assay [16], 0.0662 µM (active).
Regarding `CCn1cc(-c2ccnc3[nH]c(-c4cccc(CN(C)C)c4)cc23)c(-c2ccc(NC(=O)N(C)C)cc2)n1`, the Potency in [1] is 3.32 µM (active); in assay [2] it was 1.87 µM (active); in assay [3], 3.32 µM (active); in assay [4], 5.26 µM (active); in assay [17], 5.26 µM (active); in assay [6], 16.6 µM (active). The Potency is 14.8 µM (active) in assay [7]; 4.18 µM (active) in assay [8]; 7.43 µM (active) in assay [9]; 13.2 µM (active) in assay [10]; 5.26 µM (active) in assay [11]; 4.18 µM (active) in assay [12]. Also, the Potency was 0.662 µM (active) in [13], 18.7 µM (active) in assay [14], 8.33 µM (active) in assay [20] and 3.32 µM (active) in [15].
